Hits are enriched below; roughly 0.54% of the tested compounds scored in any of these assays.
TRPML1 blocker = inhibitors of human TRPML1 channel. actives 0.02% (n = 390,000). activity change, negative = inhibition, % (test concentration not listed). Q9GZU1. TRPML1-inducible cells, Ca2+ dye fluorescence, FDSS; active compounds read low; inhibition of EC80 agonist-evoked calcium signal; in the data active = activity change below about -50%; inconclusive = between about -30% and that limit;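 also: stimulus is agonist 54-4 at its EC80 concentration; % is scaled to controls: 0 for no effect and ±100 for the full control effect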
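Calcium fluorescence in TRPML1-DL cells induced overnight with Tet: a 110 s read after compound pin addition, then a 110 s antagonist read after challenge with 54-4 at 4 uM final (EC80).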
Vif-A3F inh = inhibitors of Vif-A3F interaction. actives 0.2% (n = 390,000). Potency, µM (doses to about 46.1 µM), for the others: at the top dose activity, negative = active. HeLa A3F-eYFP + Vif (tagged APOBEC3F with the HIV-1 protein that degrades it), YFP fluorescence increase; also: potency is read from the fitted curve at half-maximal effect; % of control where 0% means no effect; nearly all actives have a fitted effect of over 65% in size
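HeLa cells stably expressing A3F-eYFP plus Vif, plated and incubated overnight at 37 deg C, then exposed to compounds overnight at 37 deg C. Blocked degradation read as raised yellow fluorescence (Ex 488/Em 500-530).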
Vif-APOBEC3G blk = blocks the Vif interaction with human APOBEC3G; HeLa A3G-eYFP + Vif (tagged APOBEC3G with the HIV-1 protein that degrades it), YFP fluorescence, overnight; Potency, µM (series often up to 46.1 µM), for inactives: at the highest dose activity, negative = active, usual class: inhibitors; actives 0.076% (n = 410,000); also: potency is read from the fitted curve at half-maximal effect; % is scaled to controls: 0 for no effect and ±100 for the full control effect; nearly all actives have a fitted effect of over 60% in size
Target sequence (Q9HC16 whole entry, looked up): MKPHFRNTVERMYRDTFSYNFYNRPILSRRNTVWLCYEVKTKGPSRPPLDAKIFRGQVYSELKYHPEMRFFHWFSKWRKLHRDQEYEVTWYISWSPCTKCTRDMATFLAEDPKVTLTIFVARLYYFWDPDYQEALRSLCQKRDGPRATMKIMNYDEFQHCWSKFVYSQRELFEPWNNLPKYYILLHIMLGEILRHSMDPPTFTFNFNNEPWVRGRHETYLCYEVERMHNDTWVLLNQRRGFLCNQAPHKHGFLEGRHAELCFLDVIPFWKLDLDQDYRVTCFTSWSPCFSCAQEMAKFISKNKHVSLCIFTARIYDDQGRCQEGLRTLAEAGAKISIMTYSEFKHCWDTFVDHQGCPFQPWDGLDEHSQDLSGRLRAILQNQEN
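HeLa cells stably expressing Vif and C-terminally eYFP-tagged A3G, seeded overnight at 37 deg C, then exposed to compound by pintool overnight at 37 deg C. Rise in yellow fluorescence (Ex 488/Em 500-530, Acumen) marks blocked Vif-driven A3G degradation.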
TRPML1 agonist = activates the human TRPML1 channel; Q9GZU1; TRPML1-expressing cells, Ca2+ dye fluorescence, FDSS; activation, % (test concentration not listed); actives 0.12% (n = 410,000); AID 624414; in the data active = activation above about 50%; inconclusive = mostly about 30% to 49%; also: 0% is about no effect
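Tet-induced TRPML1-DL cells, 1,500 per well, cultured overnight, were loaded with a no-wash Ca2+ dye for 45–90 min. Calcium fluorescence was recorded on the FDSS for 110 s after compound addition, before the EC80 agonist (4 uM 54-4) was added.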
A-T KAP1 phos = potential ataxia-telangiectasia treatment; F2112 A-T fibroblasts, KAP-1 phosphorylation AlphaLISA; neocarzinostatin DNA damage 30 min before lysis; Potency, µM (titrated, usually from 57.5 µM), for the others: at the top dose activation, actives largely listed as activators; actives 0.19% (n = 320,000); also: potency is read from the fitted curve at half-maximal effect; % of control where 0% means no effect; nearly all actives have a fitted effect of over 45% in size
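ATM-like activity read as KAP-1 phosphorylation via AlphaLISA donor/acceptor antibody pairs after lysis and 6 hr at 25C. Cells were ATM-null patient fibroblasts (F2112, hTERT), dosed 60 min, then exposed to the DSB inducer NCS for 30 min.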
The depositor's hits bear a star; ? = inconclusive; . = no result shown. Unless noted, calls follow the shape of the dose curve; as a rule, active = well fitted curve in the direction sought with a large enough effect; inconclusive = small, poorly fitted or top-dose-only effect, or another doubt; inactive = no such curve, though single readings can be large; an effect the other way counts as inactive or inconclusive.

SMILES	TRPML1 blocker	Vif-A3F inh	Vif-APOBEC3G blk	TRPML1 agonist	A-T KAP1 phos
O=C(CN1CCN(c2ccccn2)CC1)Nc1cccc(Br)c1	2	-16%	-3%	1	16µM*
O=S1(=O)c2ccccc2N(Cc2cccc(C(F)(F)F)c2)c2ccccc21	32	1%	-2%	3	.
CCN(CC)c1ccc(/C=C/c2ccnc3ccccc23)cc1	.	.	11µM*	54*	.
CC(C)c1ccc(/C=C2\CC/C(=C\C=N\N(C)C)C2=O)cc1	12	-12%	-2%	1	.
S=C(Nc1cccc2ccccc12)NN1CCCCCC1	15	22µM*	0%	-1	.
CCOC(=O)c1ccc(NC(=O)c2cn3c4c(ccc(Cl)c4c2=O)OC(C)C3)cc1 (configuration not stated)	-5	-3%	2%	0	.
Cc1ccc2c(=O)c(C(=O)c3cccc(Cl)c3)cn(CC(=O)NCc3ccc(F)cc3)c2n1	4	?	0%	-1	.
Nc1cccc(N2C(=O)c3cccc4c(N)ccc(c34)C2=O)c1	-23	2%	-2%	55*	-6%
CCCCNc1c(-c2ccc(OC)c(Sc3ccc(OC)cc3)c2)nc2cnccn12	37	3%	-19%	2	?
O=c1c2ccccc2sc2ccc(NCCCN3CCOCC3)cc12	7	22µM*	?	9	.
CCCN(CCC)c1ccc(/C=C/c2ccc3cc(OCC)ccc3n2)cc1	1	?	-11%	22	28µM*
O=C(COC(=O)c1cccc(Cl)c1Cl)NC1CCCC1	-8	-1%	1%	-2	18µM*
O=C(COC(=O)CNC(=O)c1ccc([N+](=O)[O-])o1)Nc1ncc(Cl)cc1Cl	-11	3%	-10%	1	35µM*
Cc1nc2c(cnn2-c2ccccc2Cl)c(=O)n1-c1ccc(C(C)C)cc1	-11	7%	4%	94*	-3%
Cc1ccc(C(C)C)c(OCCCN2CCc3ccccc3C2)c1	.	1%	-2%	.	?
COc1cc(/C=C2/CCC/C(=C\c3cc(O)c(OC)c(Cl)c3)C2=O)cc(Cl)c1O	14	6.3µM*	?	4	-10%
Nn1c(SCc2ccc(F)cc2)nnc1-c1ccccn1	-1	-6%	-1%	0	16µM*
C(=Cc1c[nH]c2ccccc12)c1nccc2ccccc12	-15	8.9µM*	?	15	.
Cc1ccc(C2/C(=C(\O)c3c(C)nc4c(C)cccn34)C(=O)C(=O)N2CCN(C)C)o1 (configuration not stated)	-9	0%	1%	1	.
COc1cccc(Cn2c3ccc(NC(=O)CCc4ccc(F)cc4)cc3c(=O)n2C)c1	85	.	4µM*	4	.
CC(NC(=S)Nc1ccccc1Cl)C(c1ccccc1)N1CCOCC1 (configuration not stated)	-7	-11%	3%	80*	10%
CCC(C)Sc1cccc(-c2nc3ccccn3c2NCc2ccccc2)c1 (configuration not stated)	62	6%	?	1	17%
CN(C)c1ccc(N=Nc2ccc(/C=C/c3ccnc4ccccc34)cc2)cc1	.	.	8%	124*	.
Cc1[nH]c2ccccc2c1/C=C/c1cc[n+](C)cc1	7	?	3.2µM*	6	10%
Cc1ccc2c(c1)C(c1ccccc1)N(C(=O)CC(C)C)CC(=O)N2 (configuration not stated)	5	9%	0%	0	3.5µM*
SMILES	TRPML1 blocker	Vif-A3F inh	Vif-APOBEC3G blk	TRPML1 agonist	A-T KAP1 phos
Cc1ccc2nc(/C(C#N)=C/c3ccc(-c4ccc(F)cc4F)o3)[nH]c2c1	-1	?	11µM*	22	.
c1ccc(C2=NN(c3ccccc3)CC2)cc1	7	13%	1%	0	34%
CCC(CC)C(=O)N1c2ccccc2C(C)(c2ccccc2)CC1(C)C (configuration not stated)	-19	3%	1%	?	.
Cc1ccc(C)c(NC(=O)C2CCCN(S(=O)(=O)c3cccc4nsnc34)C2)c1 (configuration not stated)	42	4%	6%	-1	.
C(=Cc1c[nH]c2ccccc12)c1ccc2ccccc2n1	-8	25µM*	?	11	.
O=C(O)Cn1c2ccccc2c2nc3ccccc3nc21	-2	8.9µM*	?	-1	.
Cc1nn(CC(=O)N2CCC(C)CC2)c(=O)c2cc3sccc3n12	6	3%	4%	-1	.
Cc1cc(C)n(Cc2ccc(Cl)cc2Cl)c(=O)c1S(=O)(=O)c1ccccc1	-3	5%	-9%	71*	12%
CCCCCCCCCCCCCCCC[n+]1ccc(/C=C/c2c[nH]c3ccccc23)cc1	.	.	?	16	.
Cc1cc(C)cc(NC(=O)CN2CCN(c3ccccn3)CC2)c1	6	4%	0%	1	1%
CC(C)c1ccc(/C=C(\c2nc3ccccc3[nH]2)S(=O)(=O)c2ccccc2)cc1	-8	-1%	-23%	5	4%
CCN(Cc1ccccc1)c1ccc(/C=C(\C#N)c2ccccn2)cc1	27	22µM*	-12%	1	-6%
COc1ccc(C(=O)CSc2nc3ncccc3[nH]2)cc1OC	5	-15%	2%	1	0.79µM*
COc1cc(/C=C/C(=O)c2ccc3c(c2)OCO3)cc(Cl)c1O	2	?	13%	56*	0%
Cn1nnnc1SCc1nc2scc(-c3ccccc3)c2c(=O)[nH]1	21	3%	0%	1	6%
Cc1ccc(NC(=O)CSc2nc(-c3ccc(F)cc3)cc(C(F)(F)F)c2C#N)cc1	9	3%	-1%	3	.
Oc1cccc(Nc2nc(O)c(/C=C3\C=Nc4ccccc43)s2)c1	.	11µM*	4.5µM*	.	-6%
Cc1cc(-c2nc3ncccc3o2)ccc1NC(=O)c1ccc([N+](=O)[O-])o1	-12	3%	8%	0	.
CC(=O)c1cccc(NC(=O)Cn2c(=O)oc3cc(S(=O)(=O)NC4CCCC4)ccc32)c1	8	-13%	-3%	0	.
COc1cn(CC(=O)Nc2c(C)cc(C)cc2C)c(CN2CCCCC2)cc1=O	14	5%	-4%	1	.
COc1cc(/C=C2\SC(N)=NC2=O)cc(Cl)c1O	.	11µM*	-18%	.	-9%
